A short description of assay [1]: High Content Imaging Cell-Based qHTS for Inhibitors of the mTORC1 Signaling Pathway in MEF (Tsc2-/-, p53-/-) Cells (AID 2666).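 Further: percent of cells scored positive for phospho-rpS6 Ser235/236 immunostaining by imaging.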 An outline of the steps: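 Cells were plated, dosed with compound after 24 hrs, and incubated another 24 hrs at 37 degree Celsius. Fixed cells were immunostained for phospho-rpS6 Ser235/236 and counterstained, and the normalized signal was scored as % active cells against rapamycin and DMSO controls.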
For orientation: Quantitative high-throughput screening tests each substance at several concentrations.

A short description of assay [2]: High Content Imaging Cell-Based qHTS for Inhibitors of the mTORC1 Signaling Pathway in MEF Cells (AID 2667). Further: potency means the concentration at half of the fitted maximal effect. An outline of the steps:
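Immunofluorescence for rpS6 phosphorylation in MEFs of Tsc2-/-, p53-/- background rescued with WT Tsc2. Compound exposure lasted 24 hrs. Inhibition was scored against rapamycin-treated control wells.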

A short description of assay [3]: Cytometry Cell-Based qHTS for Inhibitors of the mTORC1 Signaling Pathway in MEF cells (AID 2668). Further: potency means the concentration at half of the fitted maximal effect. In short, it runs like this:
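Tsc2-/-, p53-/- MEFs re-expressing WT Tsc2; cpd 24 hrs, 37 degree Celsius; PFA fix, Alexa-488 p-rpS6 (Ser235/236) Ab 2 hrs RT, PI counterstain; Acumen 488nm scan; p-S6/PI ratio → % positive cells; PI count = viability.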

A short description of assay [4]: Validation screen for small molecules that induce DNA re-replication in MCF 10A normal breast cells (AID 463097). Further: nearly all actives have a fitted effect of over 60% in size. An outline of the steps:
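Image-based qHTS: normal breast cells are incubated with compound for 48 hr, stained with Hoechst, and scanned for total nuclear fluorescence. Compounds raising the fraction of nuclei with elevated DNA content count as re-replication inducers.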

Assay [5] deals with Ubiquitin carboxyl-terminal hydrolase 2 (Homo sapiens) (UniProt O75604). Nature of the assay: qHTS Validation Assay for Inhibitors of Ubiquitin-specific Protease USP2a Using CHOP2 as the Reporter (AID 463106). An outline of the steps: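 10nM USP2 core + cpd, 30min RT; add 25nM Ub-CHOP2/25nM substrate; 60min RT; FI 485/531nm. Buffer Tris pH 8.0, CaCl2, BME, CHAPS. Norm. to NEM = 100% inhibition; time-zero read flags fluorescent artifacts.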

Assay [6] deals with DNA polymerase III PolC-type (Bacillus subtilis (strain 168)) (UniProt P13267). Description: qHTS Validation Assay for the Inhibitors of DNA Replication in Gram-Positive Bacteria (AID 485295).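 Further: reconstituted holoenzyme with PolC plus beta clamp SSB and primase; PicoGreen fluorescence of double-stranded DNA made on primed circular M13 template; series mostly up to about 57 µM.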 An outline of the steps:
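First, compound is mixed with the reconstituted replication complex and held at room temperature. Next, circular single-stranded M13Gori with nucleotides starts synthesis. Finally, PicoGreen in EDTA halts the reaction and stains double-stranded product for fluorescence reading.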

Assay [7] has as its target Tumor susceptibility gene 101 protein (Homo sapiens) (UniProt Q99816). Nature of the assay: qHTS Validation Assay for Iinhibitors of HIV-1 Budding by Blocking the Interaction of PTAP/TSG101 (AID 485342; calls by dose curve). In short, it runs like this: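 Binding of a FITC-tagged PTAP-motif peptide (50 nM) to the Tsg101 binding domain (10 uM) is monitored by fluorescence polarization. Compounds are pin-delivered before peptide addition, and incubation runs 20 min at room temperature.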

Assay [8] can be described thus: qHTS Validation Assay to Find Inhibitors of Chronic Active B-Cell Receptor Signaling (AID 485345; active means well fitted curve in the direction sought with a large enough effect in the main read-out, with a control signal flat, not every such curve was filed as active). In short, it runs like this: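 Read-out: ratio of filter-corrected green (IkappaBalpha fusion) to red (native) luciferase signal in doxycycline-induced TMD8 cells after 4 h at 37C. Titration spanned 46 uM–3 nM; Data were normalised to basal cells and 10 uM MG-132 wells.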

Assay [9] deals with Beta-2 adrenergic receptor (Homo sapiens) (UniProt P07550). Description: qHTS validation assay of beta-arrestin-biased ligands of beta2-adrenergic receptor (AID 485366). In short, it runs like this:
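Values derive from curve-fitted %Activity of a luminescent beta-arrestin recruitment reporter; compounds tested up to 46 microM on Tango cells for 18 hr at 37 degrees C, 5% CO2.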

The target in assay [10] is ATP-dependent 6-phosphofructokinase (Trypanosoma brucei brucei) (UniProt O15648). Description: qHTS Validation Assay to Find Inhibitors of T. brucei phosphofructokinase (AID 485368). An outline of the steps:
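Enzyme reaction in triethanolamine buffer pH 8.0 with 5 mM MgCl2, 0.01% Tween20 and 0.1% BSA; PFK 1.25 nM, F6P 0.5 mM, ATP 0.1 mM, 45 min RT. ADP quantified by ADP-Glo.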

Assay [11] can be described thus: Quantitative high throughput screen for delayed death inhibitors of the malarial parasite plastid, 48 hour incubation (AID 488752). Further: nearly all actives have a fitted effect of over 65% in size. An outline of the steps:
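Readout is firefly luciferase luminescence from a reporter integrated into the parasite genome, with lower signal taken as inhibited growth. Infected red cells (0.1% parasitemia, 2% hematocrit final) are cultured with compound for one 48 h cycle at 37 C.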

The target in assay [12] is Thioredoxin reductase 1, cytoplasmic (Rattus norvegicus) (UniProt O89049). Nature of the assay: qHTS Assay for Substrates of Mammalian Selenoprotein Thioredoxin Reductase 1 (TrxR1) (AID 488772).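 Further: NADPH fluorescence in the first read after selenite addition and not the 8 min delta; series mostly up to about 57 µM; a drop in NADPH fluorescence below the no-compound background marks a TrxR1 substrate.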 In short, it runs like this: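 Quantitative HTS in Tris-HCl buffer at pH 7.5 with EDTA and Tween-20, using rat TrxR1, 400 uM NADPH and 400 uM selenite (final). A fall in initial NADPH fluorescence relative to background marked substrate behaviour.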

For assay [13] the target is unchanged. Nature of the assay: qHTS Assay for Inhibitors of Mammalian Selenoprotein Thioredoxin Reductase 1 (TrxR1) (AID 488773). Further: nearly all actives have a fitted effect of over 40% in size. Further: potency means the concentration at half of the fitted maximal effect. The conditions noted are these: Potency: inhibition. An outline of the steps: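 Steps: enzyme (90 nM) plus NADPH (400 uM final), 5 min at ~22 deg C; compound added, 15 min; selenite (400 uM final) added; fluorescence followed for 8 min. Concentration-response curves derived from the normalized delta values.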

Assay [14] deals with Flap endonuclease 1 (Homo sapiens) (UniProt P39748). Description: qHTS Validation Assay for the Inhibitors of Human Flap endonuclease 1 (FEN1) (AID 488816). Further: potency means the concentration at half of the fitted maximal effect. An outline of the steps:
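Readings taken at 0 and 15 min after starting the reaction with 50 nM (final) substrate supplied the signal. Compounds had first sat with 10 nM FEN1 reagent for 15 min at room temperature. Values come from Hill-equation concentration-response fits.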

Assay [15] has as its target Chromobox protein homolog 1 (Homo sapiens) (UniProt P83916). Description: qHTS Validation Assay for Inhibitors of HP1-beta Chromodomain Interactions with Methylated Histone Tails (AID 488953). Further: nearly all actives have a fitted effect of over 50% in size. Further: potency means the concentration at half of the fitted maximal effect. In short, it runs like this: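 50 nM HP1-beta + 50 nM biotin-H3(1-18)K9me3, PBS pH 7.4, 0.01% Tween-20, 30 min RT; compound added, 30 min RT; AlphaScreen beads 10 ug/mL final, 30 min dark; luminescence read.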

Assay [16] has as its target Methanococcus maripaludis chaperonin (MmCpn) (UniProt Q6LX38). Description: High-Throughput Screening for Modulators of Cytosolic Chaperonin Activity: MmCpn Primary Screen (AID 488978).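 Further: 50 nM MmCpn enzyme hydrolysing 30 µM ATP at 37 °C.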 An outline of the steps:
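Steps: chaperonin 50 nM final; add compound, 5 min RT; start with ATP, 30 uM final; hold 10 min at 37C; add ADP Transcreener HTRF reagent, 5 min; read ex 320, em 590 and 665 nm.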

A short description of assay [17]: Cytometric Cell-Based qHTS for Inhibitors of the mTORC1 Signaling Pathway in MEF (Tsc2-/-, p53-/-) Cells (AID 2660).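 Further: Tsc2 and p53 null MEFs carrying empty vector with compound for 24 h; percent of cells above a phospho-rpS6 to PI ratio cutoff in each well; series mostly up to about 38 µM.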 In short, it runs like this: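 Cells are plated, treated with compound for 24 hrs at 37 degree Celsius, then fixed, blocked and immunostained for phospho-rpS6 Ser235/236. Propidium iodide counterstain follows. Per-well % positive cells is derived from the PI-normalized phospho-S6 signal.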

Assay [18] in a line: Quantitative high throughput screen for delayed death inhibitors of the malarial parasite plastid, 96 hour incubation (AID 488745). Further: nearly all actives have a fitted effect of over 70% in size. Further: potency means the concentration at half of the fitted maximal effect. An outline of the steps: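 Infected erythrocytes were added to compound in Albumax-supplemented RPMI 1640 at 0.1% parasitemia and 2% hematocrit (final), incubated 96 h at 37 C under 5% CO2, then luciferase reagent was added and luminescence measured.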

Assay [19] deals with M-phase phosphoprotein 8 (Homo sapiens) (UniProt Q99549). Description: qHTS Validation Assay for Inhibitors for MPP8 Chromodomain Interactions with Methylated Histone Tails (AID 488949). Further: nearly all actives have a fitted effect of over 55% in size. Further: potency means the concentration at half of the fitted maximal effect. An outline of the steps: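 50 nM MPP8 + 50 nM b-H3K9me3 peptide, PBS pH 7.4/0.01% Tween-20, 30 min RT; + cpd 30 min RT; + AlphaScreen donor/Ni-chelate acceptor beads 10 ug/mL final, 30 min dark; luminescence read.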

Experimental findings from PubChem BioAssay (NCATS) are described below.

Results filed as inconclusive are left out. Activity calls are given as the source filed them. Unless noted, the call rests on the fitted dose curve; in most records, active means well fitted curve in the direction sought with a large enough effect; inconclusive means small, poorly fitted or top-dose-only effect, or another doubt; inactive means no such curve, though single readings can be large; an effect the other way counts as inactive or inconclusive.

Sequence of ATP-dependent 6-phosphofructokinase (Trypanosoma brucei brucei) (O15648 whole entry, looked up): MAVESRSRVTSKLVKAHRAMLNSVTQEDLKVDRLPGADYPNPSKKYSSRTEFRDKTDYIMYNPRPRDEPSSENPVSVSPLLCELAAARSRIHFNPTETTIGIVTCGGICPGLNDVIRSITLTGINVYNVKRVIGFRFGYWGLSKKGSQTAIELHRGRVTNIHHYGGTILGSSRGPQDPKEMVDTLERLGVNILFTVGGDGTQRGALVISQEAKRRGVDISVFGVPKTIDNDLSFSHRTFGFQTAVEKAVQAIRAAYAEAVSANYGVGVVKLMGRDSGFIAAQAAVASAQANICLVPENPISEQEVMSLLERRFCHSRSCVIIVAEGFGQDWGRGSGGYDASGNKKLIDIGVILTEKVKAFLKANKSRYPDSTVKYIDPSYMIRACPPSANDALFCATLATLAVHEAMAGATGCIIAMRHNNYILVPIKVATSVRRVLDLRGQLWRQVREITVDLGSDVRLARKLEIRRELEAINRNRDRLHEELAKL
Sequence of Chromobox protein homolog 1 (Homo sapiens) (P83916 whole entry, looked up): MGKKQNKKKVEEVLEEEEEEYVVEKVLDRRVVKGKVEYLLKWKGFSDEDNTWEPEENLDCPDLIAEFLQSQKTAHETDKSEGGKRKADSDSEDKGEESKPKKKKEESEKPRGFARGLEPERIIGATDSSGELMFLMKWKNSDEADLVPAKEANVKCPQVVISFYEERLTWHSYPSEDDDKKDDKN
Sequence of Beta-2 adrenergic receptor (Homo sapiens) (P07550 whole entry, looked up): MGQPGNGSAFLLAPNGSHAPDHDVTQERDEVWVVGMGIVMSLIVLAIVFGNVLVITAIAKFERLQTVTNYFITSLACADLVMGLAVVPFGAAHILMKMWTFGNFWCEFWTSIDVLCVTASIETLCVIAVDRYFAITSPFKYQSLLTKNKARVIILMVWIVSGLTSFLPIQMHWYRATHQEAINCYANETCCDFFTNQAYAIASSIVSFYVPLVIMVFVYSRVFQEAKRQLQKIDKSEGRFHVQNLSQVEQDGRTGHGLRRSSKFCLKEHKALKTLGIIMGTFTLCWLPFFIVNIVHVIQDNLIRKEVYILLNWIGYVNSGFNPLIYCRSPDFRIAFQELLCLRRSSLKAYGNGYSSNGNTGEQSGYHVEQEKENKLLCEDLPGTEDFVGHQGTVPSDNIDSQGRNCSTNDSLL
Sequence of Ubiquitin carboxyl-terminal hydrolase 2 (Homo sapiens) (O75604 whole entry, looked up): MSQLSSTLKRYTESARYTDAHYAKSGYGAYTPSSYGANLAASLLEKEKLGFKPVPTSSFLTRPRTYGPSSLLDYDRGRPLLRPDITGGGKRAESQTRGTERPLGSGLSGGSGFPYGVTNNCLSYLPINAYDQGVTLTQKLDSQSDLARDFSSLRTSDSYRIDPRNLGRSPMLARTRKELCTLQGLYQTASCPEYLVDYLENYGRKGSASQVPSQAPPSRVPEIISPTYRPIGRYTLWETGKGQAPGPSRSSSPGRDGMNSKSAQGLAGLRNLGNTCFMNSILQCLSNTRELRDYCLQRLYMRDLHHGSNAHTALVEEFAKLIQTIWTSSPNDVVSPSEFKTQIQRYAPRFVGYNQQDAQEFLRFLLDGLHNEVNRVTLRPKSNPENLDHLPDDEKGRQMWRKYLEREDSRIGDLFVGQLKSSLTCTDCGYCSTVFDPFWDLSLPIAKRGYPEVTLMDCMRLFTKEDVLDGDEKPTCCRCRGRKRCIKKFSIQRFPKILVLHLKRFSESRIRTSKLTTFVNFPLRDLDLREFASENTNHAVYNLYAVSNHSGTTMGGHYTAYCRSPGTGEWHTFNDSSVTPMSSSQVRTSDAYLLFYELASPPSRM
Sequence of Flap endonuclease 1 (Homo sapiens) (P39748 whole entry, looked up): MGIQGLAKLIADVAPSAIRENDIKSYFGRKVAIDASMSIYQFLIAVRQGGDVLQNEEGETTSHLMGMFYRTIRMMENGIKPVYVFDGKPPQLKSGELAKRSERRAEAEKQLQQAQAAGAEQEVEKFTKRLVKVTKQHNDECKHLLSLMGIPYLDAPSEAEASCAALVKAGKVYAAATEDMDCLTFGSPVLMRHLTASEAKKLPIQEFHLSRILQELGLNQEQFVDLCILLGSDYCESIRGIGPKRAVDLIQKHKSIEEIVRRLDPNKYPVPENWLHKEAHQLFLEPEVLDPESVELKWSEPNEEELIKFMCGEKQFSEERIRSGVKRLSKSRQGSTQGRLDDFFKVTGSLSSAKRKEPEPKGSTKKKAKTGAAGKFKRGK
Sequence of M-phase phosphoprotein 8 (Homo sapiens) (Q99549 whole entry, looked up): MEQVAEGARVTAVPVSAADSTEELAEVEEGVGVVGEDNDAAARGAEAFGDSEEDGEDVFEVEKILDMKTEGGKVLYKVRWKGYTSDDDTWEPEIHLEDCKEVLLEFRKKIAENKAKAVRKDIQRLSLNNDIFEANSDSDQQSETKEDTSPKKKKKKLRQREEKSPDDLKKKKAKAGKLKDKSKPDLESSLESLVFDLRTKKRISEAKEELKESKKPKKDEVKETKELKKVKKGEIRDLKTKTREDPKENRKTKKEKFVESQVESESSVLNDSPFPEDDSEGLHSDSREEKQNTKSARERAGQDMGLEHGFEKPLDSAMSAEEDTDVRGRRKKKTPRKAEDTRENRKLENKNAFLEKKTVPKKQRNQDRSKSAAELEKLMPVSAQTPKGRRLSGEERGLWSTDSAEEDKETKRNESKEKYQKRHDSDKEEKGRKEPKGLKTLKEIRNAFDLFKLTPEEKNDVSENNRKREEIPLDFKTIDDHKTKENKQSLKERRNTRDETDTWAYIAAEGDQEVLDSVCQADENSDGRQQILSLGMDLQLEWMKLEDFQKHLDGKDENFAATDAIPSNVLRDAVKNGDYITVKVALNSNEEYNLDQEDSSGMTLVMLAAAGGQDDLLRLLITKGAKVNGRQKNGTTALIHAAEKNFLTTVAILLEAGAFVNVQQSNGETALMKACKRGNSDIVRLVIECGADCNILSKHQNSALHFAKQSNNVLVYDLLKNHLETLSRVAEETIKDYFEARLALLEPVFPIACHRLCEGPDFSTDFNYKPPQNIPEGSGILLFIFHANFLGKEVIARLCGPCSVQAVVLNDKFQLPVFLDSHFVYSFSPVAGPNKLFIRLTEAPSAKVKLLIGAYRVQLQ
Sequence of DNA polymerase III PolC-type (Bacillus subtilis (strain 168)) (P13267 whole entry, looked up): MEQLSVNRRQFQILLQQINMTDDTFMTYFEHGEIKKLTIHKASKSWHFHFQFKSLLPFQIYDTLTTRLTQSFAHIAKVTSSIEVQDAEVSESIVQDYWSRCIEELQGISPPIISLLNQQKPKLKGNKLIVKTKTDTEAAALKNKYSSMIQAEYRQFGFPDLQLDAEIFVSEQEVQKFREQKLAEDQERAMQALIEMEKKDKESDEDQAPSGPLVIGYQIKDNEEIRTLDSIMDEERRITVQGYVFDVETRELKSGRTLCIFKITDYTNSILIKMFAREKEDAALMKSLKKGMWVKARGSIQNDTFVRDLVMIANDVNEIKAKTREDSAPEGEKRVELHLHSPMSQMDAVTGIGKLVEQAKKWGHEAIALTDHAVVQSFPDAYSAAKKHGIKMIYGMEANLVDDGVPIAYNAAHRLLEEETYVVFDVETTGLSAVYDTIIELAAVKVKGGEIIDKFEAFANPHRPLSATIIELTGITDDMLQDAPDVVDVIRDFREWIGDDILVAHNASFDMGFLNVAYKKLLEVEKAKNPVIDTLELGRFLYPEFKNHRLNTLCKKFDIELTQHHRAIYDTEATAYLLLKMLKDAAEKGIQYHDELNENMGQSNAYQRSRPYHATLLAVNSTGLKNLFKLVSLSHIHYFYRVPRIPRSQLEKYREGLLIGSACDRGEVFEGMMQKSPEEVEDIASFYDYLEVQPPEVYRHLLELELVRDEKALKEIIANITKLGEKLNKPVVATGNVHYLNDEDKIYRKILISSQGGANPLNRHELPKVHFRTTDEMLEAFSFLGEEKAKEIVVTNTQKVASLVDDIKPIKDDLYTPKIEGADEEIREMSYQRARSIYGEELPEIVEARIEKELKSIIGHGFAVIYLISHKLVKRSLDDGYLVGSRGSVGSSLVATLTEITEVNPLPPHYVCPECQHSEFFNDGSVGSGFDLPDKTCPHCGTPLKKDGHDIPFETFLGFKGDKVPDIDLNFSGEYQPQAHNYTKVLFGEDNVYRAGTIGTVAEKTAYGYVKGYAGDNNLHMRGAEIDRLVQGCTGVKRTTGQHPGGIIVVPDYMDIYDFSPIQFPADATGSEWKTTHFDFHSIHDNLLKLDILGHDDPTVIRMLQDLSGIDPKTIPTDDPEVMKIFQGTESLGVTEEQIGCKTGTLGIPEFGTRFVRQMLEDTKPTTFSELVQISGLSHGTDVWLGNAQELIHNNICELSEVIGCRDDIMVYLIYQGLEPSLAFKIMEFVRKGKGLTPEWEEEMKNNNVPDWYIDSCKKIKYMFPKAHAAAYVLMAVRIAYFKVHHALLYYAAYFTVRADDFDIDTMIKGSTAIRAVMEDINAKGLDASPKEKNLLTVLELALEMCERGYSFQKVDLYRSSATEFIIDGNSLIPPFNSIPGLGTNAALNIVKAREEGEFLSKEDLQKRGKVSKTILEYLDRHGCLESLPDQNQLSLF
Sequence of Tumor susceptibility gene 101 protein (Homo sapiens) (Q99816 whole entry, looked up, the tested form may be a part): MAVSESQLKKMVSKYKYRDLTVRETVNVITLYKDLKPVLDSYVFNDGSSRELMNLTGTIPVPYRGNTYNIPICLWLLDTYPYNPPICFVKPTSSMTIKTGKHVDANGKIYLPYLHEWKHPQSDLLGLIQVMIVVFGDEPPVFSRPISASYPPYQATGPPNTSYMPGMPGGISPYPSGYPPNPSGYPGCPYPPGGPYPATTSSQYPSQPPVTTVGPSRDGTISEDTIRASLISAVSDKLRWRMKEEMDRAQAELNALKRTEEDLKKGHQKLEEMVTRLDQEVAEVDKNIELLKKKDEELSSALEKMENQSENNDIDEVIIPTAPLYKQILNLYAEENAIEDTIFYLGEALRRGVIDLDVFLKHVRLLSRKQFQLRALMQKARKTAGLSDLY

Take `C[C@@H](NCCc1ccc(O)cc1)[C@@H](O)c1ccc(O)cc1`: the Potency result in assay [1], in [2], in assay [3], in assay [4], in [5] and in assay [6] was “inactive” in each case. Further, the Potency entry in [10], in assay [11], in assay [13], in assay [14] and in assay [15] was “inactive” each time. The compound was classed as inactive in assay [7], in [8], in assay [9], in [12] and in assay [16].

As for `COc1ccccc1N1CCN(CCCCN2C(=O)c3ccccc3C2=O)CC1`, the compound was called inactive in [17], in assay [7] and in assay [16]. Moreover, the Potency entry in [2], in assay [3], in assay [4], in [5], in [6] and in assay [10] was “inactive” each time. The Potency entry in assay [18], in assay [11], in assay [13], in assay [14], in assay [19] and in [15] was “inactive” throughout.

Turning to `CN(CC[C@@H](Oc1ccc(C(F)(F)F)cc1)c1ccccc1)CC(=O)O`, the compound was classed as inactive in assay [17], in assay [7], in assay [8], in assay [9], in assay [12] and in assay [16]. Also, the Potency entry in assay [2], in assay [3], in [5], in assay [6], in assay [13] and in [14] was “inactive” throughout. Also, the Potency result in [19] and in [15] was “inactive” in each case.

For `COc1ccccc1N1CCN(CCCNc2c(C)c(=O)n(C)c(=O)n2C)CC1`, the Potency result in assay [1], in assay [2], in assay [3], in assay [4], in assay [5] and in assay [6] was “inactive” throughout. For the same compound, the Potency entry in assay [13], in assay [14] and in [19] was “inactive” each time. Moreover, the compound was classed as inactive in [7], in [8], in [9], in [12] and in assay [16]. Besides, the Potency in assay [18] is 14.7 µM (active).

For `CC[n+]1c(/C=C/C=C2/N(C)c3ccccc3C2(C)C)sc2ccccc21`, the result in assay [17], in assay [9] and in assay [16] was inactive. Also, the Potency in [2] is 0.0521 µM (active); in assay [3] it was 0.0826 µM (active); in assay [14], 26.7 µM (active); in [19] it was 15 µM (active); in [15], 25.1 µM (active). For the same compound, the Potency entry in assay [6] and in assay [13] was “inactive” in each case.

Consider `C[C@](Cc1ccc(O)c(O)c1)(NN)C(=O)O`, for which the outcome in assay [17], in assay [7], in [8], in assay [9] and in [12] was inactive. The Potency entry in assay [2], in assay [5], in assay [6], in assay [19] and in assay [15] was “inactive” in each case. Further, the Potency in assay [13] was 8.44 µM (active).

In the case of `CCCn1c(=O)c2[nH]c(-c3ccc(S(=O)(=O)O)cc3)nc2n(CCC)c1=O`, the Potency result in assay [1], in [2], in assay [3], in assay [4], in [5] and in assay [6] was “inactive” in each case. In addition, the Potency result in assay [10], in [18], in assay [13], in [14], in [19] and in assay [15] was “inactive” throughout. In addition, the compound was classed as inactive in [7], in [9] and in assay [12].
